PubChem BioAssay (Tox21)
Inconclusive results are not listed. A call without a number means that no potency is given here. Activity calls are given as the source filed them. Unless noted, the call rests on the fitted dose curve; in most records, active means well fitted curve in the direction sought with a large enough effect in the repeat runs; inconclusive means weak or mixed curves; inactive means no such curve, though single readings can be large; an effect the other way counts as inactive or inconclusive.

Key:
[1] = qHTS assay to identify aromatase inhibitors - cell viability counter screen (AID 743084);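 further: cells stimulated with testosterone during compound exposure; nearly all actives have a fitted effect of over 55% in size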; further: potency means the concentration at half of the fitted maximal effect
[2] = qHTS assay to identify small molecule that activate the aryl hydrocarbon receptor (AhR) signaling pathway - cell viability counter screen (AID 743086); further: nearly all actives have a fitted effect of over 45% in size; further: potency means the concentration at half of the fitted maximal effect
How it was run: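 HepG2-AhR-luc (HG2L7.5c1) cells, 4000/well, treated 24 h at 37 C with compound; viability measured as CellTiter-Fluor fluorescence after 30 min in the same wells as the luciferase read.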

[3] = biological target: Peroxisome proliferator-activated receptor gamma (Homo sapiens) (UniProt P37231); experiment: qHTS assay to identify small molecule agonists of the peroxisome proliferator-activated receptor gamma (PPARg) signaling pathway (AID 743094; active means well fitted activation curve with a large enough effect in the signal ratio in the repeat runs, not every such curve was filed as active; the % refers to the signal ratio)
How it was run: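 Following 5 h plating at 37C, PPARg-bla HEK293H cells receive compound or DMSO for 17 h; fluorescence intensity is recorded after LiveBLAzer B/G loading for 1 h at room temperature.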

[4] = qHTS assay to identify small molecule phospholipidosis (PLD) inducers (AID 1259344; active means well fitted curve in the direction sought with a large enough effect; an effect the other way counts as inactive or inconclusive)
How it was run: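 HepG2 cells, 900/well, treated with compound plus LipidTOX Red for 24 h at 37 C; amiodarone positive and DMSO negative controls. Fixed with paraformaldehyde/Hoechst, then high-content imaging scored LipidTOX pit count and integrated intensity per well and per cell.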

[5] = biological target: Nuclear receptor subfamily 1 group I member 2 (Homo sapiens) (UniProt O75469); experiment: CYP3A4 induction through human pregnane X receptor (PXR) by small molecules, qHTS assay (AID 1346984); further: nearly all actives have a fitted effect of over 40% in size
How it was run: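 qHTS, concentration-response format: HepG2 DPX-2 line, PXR/CYP3A4-luc. Exposure 24 h, 37C. Substrate Luciferin-IPA 3uM final, 3 h. Detection One-Glo, 30 min RT.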

[6] = biological target: Aryl hydrocarbon receptor (Homo sapiens) (UniProt P35869); experiment: qHTS assay to identify small molecule that activate the aryl hydrocarbon receptor (AhR) signaling pathway (AID 743085); further: nearly all actives have a fitted effect of over 15% in size; further: potency means the concentration at half of the fitted maximal effect;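 on activation: HG2L7.5c1 human HepG2 liver cells with stably integrated DRE-driven firefly reporter; series mostly up to about 70 µM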
How it was run: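 24 h compound exposure, 37C, HepG2-derived HG2L7.5c1 cells with DRE-responsive luciferase. Readouts: fluorescence viability, then luminescence at room temperature after 30 min.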

[7] = biological target: Nuclear receptor subfamily 1 group I member 2 (Homo sapiens) (UniProt O75469); experiment: Human pregnane X receptor (PXR) activation by small molecules, qHTS assay (AID 1346985); further: nearly all actives have a fitted effect of over 40% in size; further: potency means the concentration at half of the fitted maximal effect
How it was run: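 DPX-2 cells (HepG2 co-transfected with a PXR response element and a CYP3A4-promoter luciferase construct) were seeded at 2,000 per well, rested 5 hr at 37C, then exposed to DMSO-dissolved compounds for 24 hr. Activation was read as luciferase luminescence.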

Chain of Aryl hydrocarbon receptor (Homo sapiens) (P35869 whole entry, looked up): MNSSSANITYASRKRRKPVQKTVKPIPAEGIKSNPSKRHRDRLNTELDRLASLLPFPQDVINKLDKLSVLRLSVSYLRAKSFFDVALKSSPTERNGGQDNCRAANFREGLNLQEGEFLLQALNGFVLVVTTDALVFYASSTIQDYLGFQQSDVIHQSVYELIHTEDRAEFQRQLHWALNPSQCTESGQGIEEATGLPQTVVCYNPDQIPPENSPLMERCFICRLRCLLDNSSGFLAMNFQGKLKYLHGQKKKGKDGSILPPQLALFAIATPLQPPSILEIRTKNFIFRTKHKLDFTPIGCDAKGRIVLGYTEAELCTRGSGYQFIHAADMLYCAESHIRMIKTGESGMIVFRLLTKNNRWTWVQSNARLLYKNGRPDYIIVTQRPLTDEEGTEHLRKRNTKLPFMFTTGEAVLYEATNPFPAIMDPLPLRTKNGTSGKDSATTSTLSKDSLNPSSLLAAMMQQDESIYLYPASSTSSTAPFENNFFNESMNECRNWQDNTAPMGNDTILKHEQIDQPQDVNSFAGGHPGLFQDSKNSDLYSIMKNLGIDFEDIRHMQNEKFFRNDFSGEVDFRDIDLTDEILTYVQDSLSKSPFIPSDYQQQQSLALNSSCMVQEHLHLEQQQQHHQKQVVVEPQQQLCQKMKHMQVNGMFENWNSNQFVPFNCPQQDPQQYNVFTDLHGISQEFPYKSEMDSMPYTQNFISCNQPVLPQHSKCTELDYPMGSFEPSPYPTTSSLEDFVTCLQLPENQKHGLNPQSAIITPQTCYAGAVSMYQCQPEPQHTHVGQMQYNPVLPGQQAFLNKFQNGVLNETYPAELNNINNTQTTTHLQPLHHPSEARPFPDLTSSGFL
Chain of Peroxisome proliferator-activated receptor gamma (Homo sapiens) (P37231 whole entry, looked up): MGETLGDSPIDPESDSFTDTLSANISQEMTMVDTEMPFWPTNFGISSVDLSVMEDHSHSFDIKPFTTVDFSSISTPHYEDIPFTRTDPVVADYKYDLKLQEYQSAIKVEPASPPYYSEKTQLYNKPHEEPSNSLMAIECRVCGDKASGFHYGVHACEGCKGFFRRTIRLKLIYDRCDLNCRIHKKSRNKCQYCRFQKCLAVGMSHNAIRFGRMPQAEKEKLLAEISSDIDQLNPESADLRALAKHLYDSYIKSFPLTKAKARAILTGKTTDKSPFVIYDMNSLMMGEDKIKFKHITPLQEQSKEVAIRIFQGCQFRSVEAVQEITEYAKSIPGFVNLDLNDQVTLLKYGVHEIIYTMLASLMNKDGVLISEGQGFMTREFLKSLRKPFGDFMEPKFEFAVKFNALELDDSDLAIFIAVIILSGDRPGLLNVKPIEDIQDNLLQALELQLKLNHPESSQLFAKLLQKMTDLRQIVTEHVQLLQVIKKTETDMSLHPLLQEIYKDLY

Structure (SMILES)	Potency [1]	Potency [2]	Potency [3]	Potency [4]	Potency [5]	Potency [6]	PLD induction [4]	Potency [7]
O=P(O)(O)OC[C@H](O)CO	inactive	inactive	inactive	inactive	inactive	–	–	–
O=C(O)c1cccc(/C=C2/C[C@@H]3[C@@H](/C=C/[C@@H](O)C4CCCCC4)[C@H](O)C[C@@H]3O2)c1	inactive	inactive	–	inactive	–	inactive	–	–
CCCOc1ccc2nc(NC(=O)OC)sc2c1	inactive	inactive	inactive	inactive	inactive	4.22 µM (active)	–	–
NNc1nnc(Cc2ccncc2)c2ccccc12	inactive	inactive	–	–	–	11.9 µM (active)	-2.11% [at 7.66 µM] (inactive)	–
Cc1cccc(C)c1Nc1ncccc1C(=O)O	inactive	–	inactive	inactive	inactive	29.8 µM (active)	–	–
Cc1ccccc1CNc1ncnc2c1ncn2[C@@H]1O[C@H](CO)[C@@H](O)[C@H]1O	inactive	inactive	–	inactive	–	inactive	–	–
C#CCOc1ccc2c(C)cc(=O)oc2c1	inactive	inactive	inactive	inactive	inactive	–	–	–
CC(=O)O[C@H]1C[C@@]2(C)[C@@H](C[C@@H](O)[C@H]3[C@@]4(C)CC[C@@H](O)[C@@H](C)[C@@H]4CC[C@@]32C)/C1=C(\CCC=C(C)C)C(=O)O	inactive	–	inactive	inactive	–	inactive	–	inactive
CCOC(=O)C1=C[C@@H](OC(CC)CC)[C@H](NC(C)=O)[C@@H](N)C1	inactive	inactive	–	inactive	–	inactive	–	–
CCCCCCCCCCCCCCCC(=O)OC[C@@H](COP(=O)([O-])OCC[N+](C)(C)C)OC(=O)CCCCCCCCCCCCCCC	inactive	inactive	–	–	–	inactive	-0.903% [at 1.53 µM] (inactive)	–
CCCCC(=O)N(Cc1ccc(-c2ccccc2-c2nn[nH]n2)cc1)[C@@H](C(=O)O)C(C)C	inactive	–	inactive	inactive	inactive	inactive	–	–
O=C(O)CCC/C=C\C[C@@H]1[C@@H](/C=C/[C@@H](O)COc2cccc(C(F)(F)F)c2)[C@H](O)C[C@@H]1O	inactive	inactive	inactive	inactive	inactive	–	–	–
CCN(CC)CCOc1ccc2nc(N(C)C)sc2c1	inactive	inactive	–	inactive	inactive	–	–	–
CC(C)CN(C[C@@H](O)[C@H](Cc1ccccc1)NC(=O)O[C@H]1CO[C@H]2OCC[C@H]21)S(=O)(=O)c1ccc(N)cc1	inactive	inactive	–	inactive	–	inactive	–	–
CC1CC(OC(=O)C(O)c2ccccc2)CC(C)(C)C1 (stereo not drawn)	–	inactive	inactive	inactive	inactive	–	–	–
CCC(=O)NCCC1CCc2ccc3c(c21)CCO3 (stereo not drawn)	inactive	inactive	inactive	inactive	–	inactive	–	28.2 µM (active)
CC1(C)N=C(N)N=C(N)N1c1ccc(Cl)cc1	inactive	inactive	–	–	–	inactive	-3.82% [at 7.66 µM] (inactive)	–
COc1cc(Br)c(C[N+]2(CCOCCC3CCC4CC3C4(C)C)CCOCC2)cc1OC (stereo not drawn)	inactive	inactive	–	inactive	–	inactive	–	–
OCC(O)COc1ccc(Cl)cc1 (stereo not drawn)	inactive	inactive	inactive	inactive	–	inactive	–	–
O=C(NCCNCC(O)COc1ccc(O)cc1)N1CCOCC1 (stereo not drawn)	inactive	inactive	–	inactive	–	inactive	–	–
CO[C@H]1C[C@H](O[C@H]2[C@H](C)O[C@@H](O[C@@H]3/C(C)=C/C[C@@H]4C[C@@H](C[C@]5(C=C[C@H](C)[C@@H](C6CCCCC6)O5)O4)OC(=O)[C@@H]4C=C(C)[C@@H](O)[C@H]5OC/C(=C\C=C\[C@@H]3C)[C@]54O)C[C@@H]2OC)O[C@@H](C)[C@@H]1O	inactive	inactive	–	inactive	–	inactive	–	–
C/C=C1\NC(=O)[C@H]2CSSCC/C=C/[C@H](CC(=O)N[C@H](C(C)C)C(=O)N2)OC(=O)C(C(C)C)NC1=O (stereo partly drawn)	13.3 µM (active)	15 µM (active)	–	inactive	–	inactive	–	–
O=c1[nH]cnc2[nH]cc(CN3CCCCC3)c12	inactive	inactive	inactive	–	–	inactive	1.92% [at 1.53 µM] (inactive)	–
OC[C@H]1O[C@@H](n2cnc3c2NC=NC[C@H]3O)C[C@@H]1O	inactive	inactive	inactive	inactive	–	inactive	–	–
C=C1c2c(Cl)ccc(O)c2C(O)=C2C(=O)[C@]3(O)C(O)=C(C(N)=O)C(=O)[C@@H](N(C)C)[C@@H]3[C@@H](O)[C@H]12	inactive	inactive	inactive	inactive	–	inactive	–	–
CCCCc1cc2c(=O)c(C(=O)OC)c[nH]c2cc1OCc1ccccc1	inactive	inactive	inactive	inactive	–	inactive	–	–
Cc1nnc(C(C)C)n1C1C[C@H]2CC[C@@H](C1)N2CC[C@H](NC(=O)C1CCC(F)(F)CC1)c1ccccc1 (stereo partly drawn)	inactive	inactive	–	–	–	inactive	-2.27% [at 7.66 µM] (inactive)	–
CN(CCO)CC(O)Cn1cnc2c1c(=O)n(C)c(=O)n2C (stereo not drawn) (tested in a mixture with another compound)	inactive	inactive	inactive	inactive	–	inactive	–	–
